Source: PubChem (National Center for Advancing Translational Sciences (NCATS))
hNpr1 antagonist: antagonists of human natriuretic peptide receptor Npr1 | Potency, µM (doses to about 46.3 µM), usual class: inhibitors | 76,000 tested, 1.6% active | HEK293 hNpr1 GloSensor cGMP, ANP-stimulated luminescence | P16066; calls by dose curve; further: nearly all actives have a fitted effect of over 60% in size
Target sequence (P16066 whole entry, looked up): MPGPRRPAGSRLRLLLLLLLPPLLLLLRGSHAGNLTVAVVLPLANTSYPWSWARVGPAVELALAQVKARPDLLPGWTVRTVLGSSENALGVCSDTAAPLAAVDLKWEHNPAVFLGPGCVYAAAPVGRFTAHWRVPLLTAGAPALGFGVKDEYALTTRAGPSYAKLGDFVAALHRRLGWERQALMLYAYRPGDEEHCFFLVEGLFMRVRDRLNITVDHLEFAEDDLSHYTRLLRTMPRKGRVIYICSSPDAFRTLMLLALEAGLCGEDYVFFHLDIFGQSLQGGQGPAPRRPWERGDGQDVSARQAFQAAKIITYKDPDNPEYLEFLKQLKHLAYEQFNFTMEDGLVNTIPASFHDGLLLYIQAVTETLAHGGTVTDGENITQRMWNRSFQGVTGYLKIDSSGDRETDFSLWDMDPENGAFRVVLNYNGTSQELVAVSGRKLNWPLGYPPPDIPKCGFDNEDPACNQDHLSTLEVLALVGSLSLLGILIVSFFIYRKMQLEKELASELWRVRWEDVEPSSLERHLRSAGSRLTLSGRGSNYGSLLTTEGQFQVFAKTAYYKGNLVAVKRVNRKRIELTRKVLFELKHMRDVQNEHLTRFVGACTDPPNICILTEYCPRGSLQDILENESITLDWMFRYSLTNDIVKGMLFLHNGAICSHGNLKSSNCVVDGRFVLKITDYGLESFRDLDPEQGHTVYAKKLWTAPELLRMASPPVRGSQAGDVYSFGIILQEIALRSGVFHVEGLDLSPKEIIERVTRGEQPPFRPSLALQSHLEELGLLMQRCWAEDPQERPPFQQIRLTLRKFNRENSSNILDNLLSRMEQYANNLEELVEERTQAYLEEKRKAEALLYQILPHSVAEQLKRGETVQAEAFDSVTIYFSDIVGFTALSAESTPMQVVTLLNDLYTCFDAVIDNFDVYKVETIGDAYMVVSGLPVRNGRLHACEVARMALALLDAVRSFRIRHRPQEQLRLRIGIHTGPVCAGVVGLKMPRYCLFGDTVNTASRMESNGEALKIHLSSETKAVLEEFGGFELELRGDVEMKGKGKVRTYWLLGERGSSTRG
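HEK293 cells stably expressing human Npr1 and cGMP GloSensor pGS-40F, loaded 2 h with 2% GloSensor reagent, given compound 30 min at room temperature. Luminescence read before and 20 min after 0.1 nM hNppA.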
HEK cytotox: cytotoxic compounds in HEK 293 cells. HEK 293 viability, ATP luminescence (CellTiter-Glo), 48-72 h. Potency, µM (top dose mostly 115 µM), hits mostly inhibitors. 94,000 tested, 6.6% active; further: nearly all actives have a fitted effect of over 60% in size
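CellTiter-Glo luminescence (cellular ATP) was read after 48 or 72 hr of compound exposure at 37 degree Celsius. Cells were HEK 293 plated at 250 cells/well.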
NIH3T3 tox: cytotoxic compounds in NIH 3T3 cells | Potency, µM (series often up to 96.7 µM), usual class: inhibitors | NIH 3T3 viability, CellTiter-Glo ATP luminescence, 48-72 h | 94,000 tested, 4.3% active | AID 1345082; further: nearly all actives have a fitted effect of over 55% in size
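Cytotoxicity is measured as loss of cellular ATP: NIH 3T3 cells (400/well) are exposed to compound for 48 or 72 hr at 37 °C, then CellTiter-Glo luminescence is imaged after 10 min at room temperature.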
GPT2 inhibitor: blocks human glutamate pyruvate transaminase 2; Q8TD30; Recombinant GPT2, coupled pyruvate oxidase/HRP Amplex Red fluorescence; Potency, µM (highest dose often 57.7 µM), hits mostly inhibitors; 100,000 tested, 0.25% active; AID 1671188; further: nearly all actives have a fitted effect of over 60% in size
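GPT2 10ng/uL, a-KG 250uM, L-Ala 2mM, HEPES pH7.5 + 0.0001% Tween; 30 min RT. Then Amplex mix (PO/HRP/ThPP), 30 min RT dark, fluorescence. AOA 50uM used as positive control.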
Luciferase inh: blocks purified firefly luciferase enzyme activity; P08659; purified P. pyralis luciferase, luminescence, biochemical; Potency, µM (top dose mostly 115 µM), most hits filed as inhibitors; 76,000 tested, 2.5% active; further: nearly all actives have a fitted effect of over 65% in size
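Cell-free enzyme assay, 10nM P. pyralis luciferase, luciferin and ATP each at 10uM. Inhibition profiled over a 6-point titration, read as luminescence.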
A number is an active result; . = inactive; ? = inconclusive; / = no result shown; ! = a repeat was not active; [ ] = another dose, or the depositor's remark. In the library only some 10% were active in any assay of this set; here they are far more common. Unless noted, the call rests on the fitted dose curve; in most records, active means well fitted curve in the direction sought with a large enough effect; inconclusive means small, poorly fitted or top-dose-only effect, or another doubt; inactive means no such curve, though single readings can be large; an effect the other way counts as inactive or inconclusive.

SMILES	hNpr1 antagonist	HEK cytotox	NIH3T3 tox	GPT2 inhibitor	Luciferase inh
COc1ccc(CNC(=O)C[C@@H]2CCNC[C@@H]2Cc2cc(CSc3ccccc3)on2)cc1	.	50.1µM	?	.	.
COc1ccc(CNC(=O)N2CCC(c3noc(-c4ccccc4)n3)C2)cc1 (stereo unspecified)	?	44.7µM	?	.	.
O=C(O)CC1NCCNC1=O (stereo unspecified)	.	.	.	.	.
CN1Cc2ccc(NCc3ccccc3)nc2C(C)(C(=O)Nc2ccccc2)C1 (stereo unspecified)	.	63µM	45µM	.	.
CN(C)c1ccc(C(=O)N2CCN(c3nnc4ccccn34)CC2)cc1	.	.	.	.	.
CCCCC(=O)Nc1cc(NC(=O)C(C)NS(C)(=O)=O)ccc1OC (stereo unspecified)	.	.	.	.	.
COc1ccc(CNC(=O)C[C@@H]2CCNC[C@@H]2Cc2cc(-c3ccc(C(C)(C)C)cc3)on2)cc1	.	?	25µM	.	.
Nc1ncnc2c1ncn2[C@@H]1O[C@H](COP(=O)(O)CP(=O)(O)OP(=O)(O)O)[C@@H](O)[C@H]1O	/	/	/	.	/
Cn1c(CO[C@H]2CN(Cc3ccc4c(c3)OCCO4)C[C@H]2F)nc2ccccc21	.	?	89.1µM	.	.
Cc1noc(C)c1-c1cc2cc(CO)oc2c(NCC2CCOCC2)n1	.	?	22µM	.	.
CC1(Cc2ccc3c(c2)OCO3)CCCN(C(=O)CCCn2ccnc2)C1 (stereo unspecified)	.	40µM	?	.	.
Cc1noc2c(N3CCN(Cc4ccccc4)CC3)cc(-c3cccnc3)nc12	.	63.1µM	?	?	.
CNC(=O)c1cccc(-c2cnc(Nc3cccc(F)c3)c3c2CCO3)c1	.	?	?	.	22µM
O=C(O)CCn1ncc2cc(OCC3CCN(C(=O)Oc4ccccc4Cl)CC3)ccc21	.	.	18µM	.	?
CC(=O)Nc1ccc(C(=O)N2CCCN(CCn3nc4n(c3=O)CCCC4)CC2)cc1	/	.	.	/	/
Cc1c(Cl)cccc1NC(=O)Nc1cccc(-c2nnc3n2CCCC3)c1	.	.	.	.	.
Cc1ccc(-c2cn3cc(C(=O)NCCc4ccccc4F)nc3s2)cc1	/	.	.	.	/
COc1ccccc1-c1cccc(CN2CCCC(C(=O)NC3CCCC3)C2)c1 (stereo unspecified)	/	35.5µM!	35.5µM!	?	/
Cn1ncc2c(C(=O)NCc3cccc(Cl)c3)cc(-c3cccnc3)nc21	/	?	?	.	/
COCCNC(=O)[C@@H]1C[C@@H](O)CN1C1CCN(C(=O)COc2ccc(F)cc2)CC1	.	.	.	.	.
O=C(c1cccc(OC2CN(CC3CC=CCC3)C2)c1)N1CCOCC1 (stereo unspecified)	.	.	.	.	.
O=C1CC2(CCN([S+](=O)([O-])c3cccc(C(F)(F)F)c3)CC2)Oc2ccccc21	.	?	?	.	.
O=C(NCCn1ccn2nc(-c3ccc(F)cc3)cc2c1=O)c1cccc(Cl)c1	?	.	.	.	.
COc1ccc2nc3n(c2c1)[C@@H](CNCc1ccccc1)COC3	?	?	?	.	.
COC[C@@H]1CNC[C@H]1c1nc(C)no1	.	89µM	.	.	.
SMILES	hNpr1 antagonist	HEK cytotox	NIH3T3 tox	GPT2 inhibitor	Luciferase inh
Cc1cccc(-c2noc([C@@H]3Cc4nc[nH]c4CN3C(=O)COCC(=O)O)n2)c1	.	.	.	.	56µM
CN1CCC(NC(=O)c2cccc3c2CCN3C(=O)Nc2ccccc2)CC1	.	.	?	.	22µM
O=C(NCc1cccc(C(F)(F)F)c1)c1ccc2nnc(Cc3ccc(Cl)cc3)n2c1	/	32µM	22µM	.	/
O=C1CCN(C(=O)CN2CCCCCC2)CCCC(c2nc(-c3cccnc3)no2)CCN1 (stereo unspecified)	.	.	.	.	.
O=C(Nc1cccc(-c2nnc3n2CCCC3)c1)c1cc(C2CC2)[nH]n1	?	.	.	.	20µM
O=C(C[C@@H]1CCNC[C@@H]1Cc1cc(-c2ccc(F)cc2)on1)NCc1ccc2c(c1)OCO2	.	?	?	?	.
C[S+](=O)([O-])N1CCC(Cn2ccc3c(N4CCOCC4)nc(-c4cccnc4)cc32)CC1	.	.	7.1µM	.	.
COc1ccc(NC(=O)N2CC(Oc3ccc(-c4nc(-c5ccccc5)no4)cc3)C2)cc1	.	?	.	.	1.4µM
O=C(CC1CCCC1)N1CCC2(CC1)CC(N(Cc1ccc(F)cc1)C1CC1)CCO2 (stereo unspecified)	.	45µM	?	.	.
O=C(Nc1cccc(F)c1)N1Cc2[nH]cnc2C[C@H]1c1nc(-c2ccc(Cl)cc2)no1	.	79µM	?	.	40µM
CCOC(=O)C(CCc1ccccc1)NC1CCCN2CCCC(C(=O)O)N2C1=O (stereo unspecified)	/	/	/	.	/
O=C(NCc1ccccc1)c1ccccc1OC1CN(Cc2ccc(O)c(F)c2)C1	.	?	?	.	.
CC1=C[C@@H](CN(C)CCO)[C@H](C(C)C)C[C@H]1Cc1nnc(-c2ccc(C)cc2)o1	.	89µM	?	.	.
Cc1oc(C(O)c2ccccc2F)nc1C(=O)Nc1ccc2[nH]ccc2c1 (stereo unspecified)	.	100µM	?	.	63µM
Cc1cn2nc(C(=O)NCc3ccc(C(F)(F)F)cc3)cc2c(N2CCCC2)n1	.	45µM	?	.	.
COc1cccc(N2C(=O)NC(=NC3CCCCC3)C23CCN(Cc2ccccc2)C3)c1 (stereo unspecified)	/	.	.	.	/
COc1cccc(-c2ccc(C(=O)N3CCC(N[S+](=O)([O-])c4cccc(C(F)(F)F)c4)CC3)cc2)c1	/	11µM	?	.	/
COCCn1c(C)cnc1CCNS(=O)(=O)c1ccc2c(c1)CCC2	/	?	.	.	/
CC(C)CCN1CC[C@H](c2nc3ccccc3[nH]2)C1	.	?	.	.	35.5µM
O=C(C1CCC1)N1CCC2(CC1)CC(Cc1nc(C3CC3)no1)CCO2 (stereo unspecified)	.	?	?	.	.
COc1ccccc1Nc1ccnc(N2CCN(C(=O)Nc3ccc(Cl)cc3)CC2)n1	/	40µM	40µM	.	/
CNC(=O)c1cc2cccnn2n1	.	.	.	.	.
COc1ccc(Nc2cnc3ccc(N4CCOCC4)nn23)cc1	.	?	?	.	.
O=C1COc2ccc(-c3ccsc3)nc2CN1Cc1ccccc1	.	100µM	?	.	.
CCCc1ccc(S(=O)(=O)N2CCC(c3c[nH]c4c(C)cccc34)CC2)cc1	.	50µM	?	.	.
O=C(NCC1CN(C(=O)Cc2ccc(OC(F)(F)F)cc2)CC12CN(c1ccccc1)C2)Nc1ccccc1 (stereo unspecified)	.	?	28µM	.	.
COc1ccc(F)cc1-c1cccc(COc2ccc3c(cnn3CC[S+](C)(=O)[O-])c2)c1	?	?	?	.	.
